The list is not random: actives were taken first. Their share in the collection is about 2.8%.
KKLEB tox: CF airway cell cytotoxicity counter-screen; KKLEB CF airway cells viability, ATPlite luminescence, overnight; stronger effect = lower value; cells stimulated with P. aeruginosa culture filtrate; activity change (cytotoxicity), % at 5 µM; 0.36% of 360,000 active;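 active = corrected activity change at or below -50% at 5 µM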
HIF-2a inh: inhibitors of HIF-2a. 0.72% of 360,000 active. 786-0 RCC cells HIF-2a reporter, luciferase luminescence, overnight. inhibition, % at 18.8 µM;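 active = inhibition of the luminescence signal of 40% or more relative to plate controls, in a single-dose primary screen at 18.75 µM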
B2AR ag: agonists of human beta-2 adrenergic receptor inducing internalization; P07550; Am2.2-beta2AR cells, FAP receptor internalization, flow cytometry; response, % (test concentration not listed); 0.43% of 340,000 active; AID 504454;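 active = response above a set limit, near 3 SD of response in nonfluorescent compounds, cut at about 42% in these data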
Target sequence (P07550 whole entry, looked up): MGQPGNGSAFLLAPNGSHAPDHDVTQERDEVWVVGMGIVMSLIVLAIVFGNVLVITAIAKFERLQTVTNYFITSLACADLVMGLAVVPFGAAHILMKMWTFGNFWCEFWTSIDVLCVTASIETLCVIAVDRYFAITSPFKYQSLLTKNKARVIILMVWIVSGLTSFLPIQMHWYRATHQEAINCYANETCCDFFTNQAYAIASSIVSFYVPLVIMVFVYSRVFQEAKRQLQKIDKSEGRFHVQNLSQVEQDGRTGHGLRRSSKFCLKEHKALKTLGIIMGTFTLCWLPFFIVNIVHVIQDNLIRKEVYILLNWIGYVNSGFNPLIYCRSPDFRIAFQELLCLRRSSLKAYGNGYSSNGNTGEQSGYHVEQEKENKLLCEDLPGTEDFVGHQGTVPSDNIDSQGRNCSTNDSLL
Peg3 promoter: reduces Peg3 promoter-driven luciferase expression in HeLa; HeLa PEG-Prom luciferase reporter, luminescence, overnight; inhibition, % at 20 µM; 1.7% of 360,000 active; AID 588405;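 active = inhibition of at least 50% at 20 µM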
MITF TRPM1 inh: inhibitors of MITF-driven TRPM1 promoter in melanoma cells; SK-MEL-5 TRPM1 promoter luciferase, 24 h; inhibition, % at 12.5 µM; 0.83% of 330,000 active; AID 488899;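 active = mean inhibition across replicates of 60% or more, whatever share of single replicates reaches that level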
CF NFkB inh: cystic fibrosis NF-kB activation inhibition. KKLEB NF-kB-GFP reporter, PAF-induced, GFP fluorescence overnight. 0.86% of 360,000 active. inhibition, % at 5 µM. AID 588850;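 active = at least 50% inhibition at 5 µM, scaled per plate between neutral and stimulator controls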;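 note: PAF is a Pseudomonas aeruginosa culture filtrate used as stimulus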
Of the large screens only hits and unclear results are named; the others gave an inactive call; ! = not confirmed by another sample.

O=C(NCC1=C(c2cccc3ccccc23)C[C@@H]2CC[C@H]1N2Cc1ccco1)c1cccs1	none (no result: B2AR ag, MITF TRPM1 inh)
CCOc1ccc(-n2c(-c3cccs3)nc3ccccc3c2=O)cc1	none
CCn1c(O)c(C=Nc2ccc(N3CCOCC3)c(Br)c2)c(=O)n(CC)c1=S	none
CCCCC1(CCCC)C(=O)NC(=Nc2cccc(C)c2)NC1=O	none
COc1ccc(-n2nnnc2C(c2ccccc2OC(F)(F)F)N2CCC(n3c(=O)[nH]c4ccccc43)CC2)cc1 (configuration not stated)	Peg3 promoter 84.5 (no result: B2AR ag, MITF TRPM1 inh)
O=C(Nc1cccc(Cl)c1)N1C[C@H]2C[C@@H](C1)c1cccc(=O)n1C2	none
CCOC(=O)[C@]12Cc3cc(C)ccc3[C@H]1N(Cc1ccccc1)C(=O)c1cc(F)c(F)cc12	none (no result: KKLEB tox, B2AR ag, Peg3 promoter, MITF TRPM1 inh, CF NFkB inh)
CCCCCCCCCCCCCCCC[n+]1ccccc1	KKLEB tox -50.2!, HIF-2a inh 93.1, Peg3 promoter 97.3, MITF TRPM1 inh 81.5, CF NFkB inh 61.9
Cc1cc(-c2ccccc2)cc(-c2ccccc2)[n+]1CCc1ccccc1	MITF TRPM1 inh 64.8
O=C1NCN(c2ccccc2)C12CCN(C(c1cc3ccccc3o1)c1nnnn1C1CCCCC1)CC2 (configuration not stated)	none (no result: B2AR ag, MITF TRPM1 inh)
CCC(c1nnnn1Cc1ccccc1)N1CCC2(CC1)C(=O)NCN2c1ccccc1 (configuration not stated)	none (no result: B2AR ag, MITF TRPM1 inh)
CCN1C(=O)/C(=C/c2ccc(N(CC)CC)cc2OC)C(=O)NC1=S	Peg3 promoter 90.0
c1ccc2c(c1)[IH]c1ccccc1-2	HIF-2a inh 51.8, Peg3 promoter 96.0, MITF TRPM1 inh 88.2
c1cc2c(cc1-c1ccc3c(c1)OCO3)CNCc1cnnn1-2	none (no result: B2AR ag, MITF TRPM1 inh)
Cc1cccc(C)c1-n1nnnc1C(c1cccs1)N1CCC2(CC1)C(=O)NCN2c1ccccc1 (configuration not stated)	none (no result: B2AR ag, MITF TRPM1 inh)
O=C1NCN(c2ccccc2)C12CCN(C(c1ccccc1OC(F)(F)F)c1nnnn1C1CCCC1)CC2 (configuration not stated)	none (no result: B2AR ag, MITF TRPM1 inh)
O=C(CCN1CC1)OCCOC(=O)CCN1CC1	B2AR ag 55.1
CCCc1nc2ccc(Br)cc2c(=O)n1-c1ccc([N+](=O)[O-])c(C(F)(F)F)c1	Peg3 promoter 55.1
CC(=O)OC(C)(C)/C=C/C(=O)C(C)(O)C1C(O)CC2(C)C3CC=C4C(CC(O)C(=O)C4(C)C)C3(C)C(=O)CC12C (configuration not stated)	KKLEB tox -83.2, HIF-2a inh 78.3, Peg3 promoter 97.2, MITF TRPM1 inh 88.4, CF NFkB inh 88.9
Clc1cccc(NC2=NCCS2)c1	none (no result: B2AR ag, MITF TRPM1 inh)
CN(C)c1ccc(/C=C/C=C/c2sc3ccccc3[n+]2C)cc1	MITF TRPM1 inh 63.0
CCC(=Nc1cccc(C(F)(F)F)c1)c1c(O)n(C)c(=O)n(C)c1=O	none
CC12CC[C@H]3[C@@H](CCC4(O)C[C@H](O)CCC34/C=N/NC(=O)c3ccccc3F)C1(O)CCC2C1=CC(=O)OC1 (some centres not stated)	none
CCOc1c(Cl)cc(CNCCc2c[nH]c3ccccc23)cc1OC	Peg3 promoter 59.5
CC1OC(OC2CC(O)C3(CO)C4C(O)CC5(C)C(C6=CC(=O)OC6)CCC5(O)C4CCC3(O)C2)C(O)C(O)C1O (configuration not stated)	KKLEB tox -50.7, HIF-2a inh 84.4, Peg3 promoter 109.7, MITF TRPM1 inh 86.7, CF NFkB inh 90.8
CCc1nc2ccc(Br)cc2c(=O)n1-c1ccccc1C(F)(F)F	none
CCOc1ccc(-c2cc(C)[n+](CCc3ccc(OC)c(OC)c3)c(-c3ccc(OCC)cc3)c2)cc1	Peg3 promoter 58.5, MITF TRPM1 inh 97.3
COc1ccccc1/C=C1\C(=O)NC(=S)N(c2ccccc2)C1=O	none
C=C(C=O)CC1CC(O)[C@]2(C)OC3CC4OC5C[C@]6(C)O[C@]7(C)CCC8OC9C[C@]%10(C)OC%11C(C)=CC(=O)OC%11CC%10OC9C[C@@H](C)C8OC7CC6O[C@]5(C)CC5OC5C4OC3CC2O1 (some centres not stated)	KKLEB tox -69.5, HIF-2a inh 93.7, B2AR ag 107.0, Peg3 promoter 99.8, MITF TRPM1 inh 96.2, CF NFkB inh 90.6
COc1cc2c(cc1OC)-c1c3c(cc4c1[C@@H](C2)N(C)CC4)OCO3	Peg3 promoter 60.6
Cc1ccc(-c2cc(-c3ccccc3)cc(-c3ccccc3)[n+]2-c2ccccc2C(=O)O)cc1	none
COCC(=O)N1Cc2ccccc2-n2nncc2C1	none
C[C@@H]1CN([C@@H](C)CO)C(=O)CCCn2nncc2CO[C@@H]1CN(C)C(=O)Oc1cccc2ccccc12	none (no result: B2AR ag, MITF TRPM1 inh)
CC(=NNC(=S)N1CC2CCC(CC2)C1)c1nccs1	CF NFkB inh 67.1
C[n+]1c(-c2ccccc2)cc(-c2ccc(O)cc2)cc1-c1ccccc1	none
CN(C)c1ccc(/C=C2/C(=N\O)C3CCN2CC3)cc1	none
CC1=C(C(=O)N2CCC3(CC2)OCCO3)C2(CCC(C)CC2)OC1=O (configuration not stated)	none
CCn1c(O)c(C=NCCN2CCOCC2)c(=O)n(CC)c1=S	CF NFkB inh 53.7
CCOC(=O)[C@]12Cc3c(cc(OC)c(OC)c3OC)[C@H]1N(C(C)C)C(=O)c1ccccc12	none (no result: KKLEB tox, B2AR ag, Peg3 promoter, MITF TRPM1 inh, CF NFkB inh)
CCCCCCC[n+]1ccc(-c2cc[n+](CCCCCCC)cc2)cc1	none
C#C[C@]1(O)[C@H](O)CC2C3CC[C@H]4C[C@@H](O)CC[C@]4(C)C3CC[C@@]21C (some centres not stated)	none (no result: B2AR ag, MITF TRPM1 inh)
C/C1=C\[C@@H](C)C/C=C/[C@H]2[C@@H]3O[C@]3(C)[C@@H](C)[C@H]3[C@H](Cc4c[nH]c5ccccc45)NC(=O)[C@]32C(=O)/C=C/C(=O)[C@@H]1O	KKLEB tox -52.6, HIF-2a inh 76.3, B2AR ag 71.9, Peg3 promoter 97.5, CF NFkB inh 72.7 (no result: MITF TRPM1 inh)
CCn1nc(-c2cccs2)nc2c(=O)n(C)c(=O)nc1-2	KKLEB tox -89.4, HIF-2a inh 79.7, B2AR ag 101.6, Peg3 promoter 118.3, MITF TRPM1 inh 100.5, CF NFkB inh 97.9
S=C(NCCc1ccccc1)N1Cc2ccc(Br)cc2-n2nncc2C1	Peg3 promoter 51.0 (no result: B2AR ag, MITF TRPM1 inh)
CC[n+]1c(/C=C/N(C)c2ccccc2)sc2ccc(Cl)cc21	MITF TRPM1 inh 67.2
COc1ccc(CC[n+]2cc(/N=C(\C)[O-])on2)cc1OC	none
Cc1cc(O)c2c(c1)C(=O)C13C(=C2O)C(=O)[C@H]2[C@@H](O)[C@@H]1[C@H]1[C@H](O)[C@@H]3C(=O)C3=C(O)c4c(O)cc(C)cc4C(=O)C312 (some centres not stated)	CF NFkB inh 79.3
CCOc1ccc(N)cc1	none
CCCCCN1C(=O)c2ccccc2[C@@]2(C(=O)OCC)Cc3cc(OC)ccc3[C@@H]12	none (no result: KKLEB tox, B2AR ag, Peg3 promoter, MITF TRPM1 inh, CF NFkB inh)
CCOC(=O)c1c(C)n(Cc2ccccc2)c2ccc(OCC(O)CNC(C)(C)C)cc12 (configuration not stated)	none
O=c1[nH]c(=S)[nH]c(O)c1/C=C1/C=c2ccccc2=N1	B2AR ag 51.7
